# Activity calls are given as the source filed them. The calls were made as follows: active = hit-call score of the fitted dose curve at least 0.9, where 1 is the maximum; inactive = score below 0.9.
# How the values were obtained:
# [1] = target: Bile acid receptor (Homo sapiens) (UniProt Q96RI1); test: ATG_IR1_CIS: Attagene CIS-FACTORIAL HepG2 Assay for human Nuclear Receptor Subfamily 1 Group H Member 4 (NR1H4), IR1 submotif (AID 2282946); settings: IR1 reporter transcription, actives raise or lower the signal
# In short: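 Transient MRTU transfection, HepG2; 24 h dosing; RNA → RT-PCR → 6-FAM primer extension → HpaI digest → capillary electrophoresis fluorescence. Gain/loss of signal fitted relative to DMSO.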
# [2] = ATG_ISRE_CIS: Attagene CIS-FACTORIAL HepG2 Assay for human Interferon Regulatory Factor 1 (IRF1) binding to an Interferon-Stimulated Response Element (ISRE) (AID 2282948); settings: HepG2 ISRE cis-reporter (Attagene), mRNA transcription readout; actives raise or lower the signal
# In short: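 Transiently transfected HepG2 cells carrying cis-element reporter units, dosed 24 hours. Reporter mRNA quantified by RT-PCR, fluorescent primer extension, HpaI digestion and capillary electrophoresis. Bidirectional fitting relative to DMSO.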
# [3] = ATG_M_32_CIS: Attagene CIS-FACTORIAL HepG2 Assay for M32 Transcription Factor (Internal Marker) (AID 2282949); settings: HepG2 Attagene cis-factorial M32 reporter, mRNA; actives raise or lower the signal;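 also: background control marker of the multiplexed CIS panel rather than a real target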
# In short: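 Internal background marker read-out: RT-PCR/capillary electrophoresis fluorescence of reporter transcripts from transiently transfected HepG2 cells after 24 h chemical exposure. Activity fitted bidirectionally relative to DMSO negative control.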
# [4] = ATG_M_06_CIS: Attagene CIS-FACTORIAL HepG2 Assay for M06 Transcription Factor (Internal Marker) (AID 2282950); settings: HepG2 Attagene CIS-FACTORIAL M06 internal marker reporter; actives raise or lower the signal
# In short: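 Steps: transfect HepG2 with multiplexed cis-element reporter constructs; dose chemical 24 h; extract RNA with DNase treatment; reverse-transcribe, PCR-amplify, 6-FAM label, HpaI digest; separate fragments by capillary electrophoresis. Activity fitted both directions versus DMSO.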
# [5] = target: Hypoxia-inducible factor 1-alpha (Homo sapiens) (UniProt Q16665); test: ATG_HIF1a_CIS: Attagene CIS-FACTORIAL HepG2 Assay for human Hypoxia Inducible Factor 1 (HIF1A) (AID 2282951); settings: HepG2 Attagene cis-factorial HIF1a reporter transcription; actives raise or lower the signal
# In short: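 Measures endogenous transcription-factor activity through cis-regulated reporter mRNA in HepG2. Cells dosed 24 h; transcripts quantified by RT-PCR with 6-FAM-labelled products separated by capillary electrophoresis; DMSO serves as negative control.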
# [6] = target: Hepatocyte nuclear factor 6 (Homo sapiens) (UniProt Q9UBC0); test: ATG_HNF6_CIS: Attagene CIS-FACTORIAL HepG2 Assay for human Hepatocyte Nuclear Factor 6 (HNF6) (AID 2282952); settings: HepG2 Attagene cis-factorial HNF6 reporter transcription; actives raise or lower the signal
# In short: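 Multiplexed mRNA reporter assay in transfected HepG2; 24 h dosing; RT-PCR plus capillary electrophoresis fluorescence; DMSO-referenced bidirectional curve fitting.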
# [7] = target: Heat shock factor protein 1 (Homo sapiens) (UniProt Q00613); test: ATG_HSE_CIS: Attagene CIS-FACTORIAL HepG2 Assay for human Heat Shock Transcription Factor 1 (HSE) (AID 2282953); settings: HepG2 HSE cis-reporter, Attagene RNA transcription; actives raise or lower the signal
# In short: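 Cells were transfected with cis-element-driven reporter constructs, dosed for 24 h, then total RNA was reverse-transcribed and reporter cDNA amplified, FAM-labelled and digested with HpaI. Fragments were resolved by capillary electrophoresis; gain or loss was fitted against DMSO.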
# [8] = ATG_MRE_CIS: Attagene CIS-FACTORIAL HepG2 Assay for human Metal Responsive Element (MRE) (AID 2282954); settings: HepG2 MRE cis-reporter transcription, Attagene multiplex; actives raise or lower the signal
# In short: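 HepG2 cells transiently transfected with multiple cis-element reporter units measure endogenous MTF1-driven transcription. After 24 h compound exposure, reporter mRNA is quantified by RT-PCR with 6-FAM labelling, HpaI digestion and capillary electrophoresis; bidirectional fits versus DMSO.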
# [9] = ATG_PBREM_CIS: Attagene CIS-FACTORIAL HepG2 Assay for human Phenobarbital-responsive Enhancer Module (PBREM) (AID 2282955); settings: HepG2 PBREM cis-reporter, Attagene multiplexed transcription; actives raise or lower the signal
# In short: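 Fluorescence of labelled reporter cDNA fragments, resolved by capillary electrophoresis, gives mRNA induction in transfected HepG2 cells treated for 24 h; DMSO serves as negative control and baseline.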
# [10] = ATG_GRE_CIS: Attagene CIS-FACTORIAL HepG2 Assay for human Glucocorticoid Response Elements (GRE) (AID 2282947); settings: HepG2 GRE cis-reporter, Attagene multiplex mRNA; actives raise or lower the signal
# In short: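 HepG2 cells transiently transfected with multiple cis-promoter reporter units measure endogenous TF activity; 24 h compound exposure. Reporter mRNA quantified by RT-PCR, FAM labelling, HpaI digestion and capillary electrophoresis; bidirectional fit vs DMSO baseline.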
# Bile acid receptor (Homo sapiens), sequence (Q96RI1 whole entry, looked up): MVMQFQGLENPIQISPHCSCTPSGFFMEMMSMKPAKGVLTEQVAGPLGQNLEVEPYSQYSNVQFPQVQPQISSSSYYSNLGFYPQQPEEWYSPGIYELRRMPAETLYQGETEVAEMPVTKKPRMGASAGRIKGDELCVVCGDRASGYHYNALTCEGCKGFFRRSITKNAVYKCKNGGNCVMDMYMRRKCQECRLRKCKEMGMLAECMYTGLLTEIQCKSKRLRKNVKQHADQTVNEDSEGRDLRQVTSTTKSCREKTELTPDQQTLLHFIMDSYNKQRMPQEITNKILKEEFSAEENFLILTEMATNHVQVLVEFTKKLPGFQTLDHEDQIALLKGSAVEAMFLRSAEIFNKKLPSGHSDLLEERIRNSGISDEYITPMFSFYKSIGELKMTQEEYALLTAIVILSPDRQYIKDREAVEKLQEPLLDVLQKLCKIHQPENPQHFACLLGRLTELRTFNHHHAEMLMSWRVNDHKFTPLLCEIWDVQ
# Hepatocyte nuclear factor 6 (Homo sapiens), sequence (Q9UBC0 whole entry, looked up): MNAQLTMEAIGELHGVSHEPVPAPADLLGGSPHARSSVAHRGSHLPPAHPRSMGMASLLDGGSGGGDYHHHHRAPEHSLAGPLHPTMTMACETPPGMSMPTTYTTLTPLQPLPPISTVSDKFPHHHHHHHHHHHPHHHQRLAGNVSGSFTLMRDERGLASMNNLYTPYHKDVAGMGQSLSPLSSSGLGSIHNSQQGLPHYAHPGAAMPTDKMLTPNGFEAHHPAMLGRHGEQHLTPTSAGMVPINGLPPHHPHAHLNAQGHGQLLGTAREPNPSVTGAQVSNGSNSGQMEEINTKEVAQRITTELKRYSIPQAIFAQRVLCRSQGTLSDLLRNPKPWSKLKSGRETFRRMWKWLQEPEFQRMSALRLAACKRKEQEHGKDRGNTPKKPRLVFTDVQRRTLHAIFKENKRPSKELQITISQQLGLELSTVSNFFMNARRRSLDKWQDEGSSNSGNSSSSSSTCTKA
# Hypoxia-inducible factor 1-alpha (Homo sapiens), sequence (Q16665 whole entry, looked up): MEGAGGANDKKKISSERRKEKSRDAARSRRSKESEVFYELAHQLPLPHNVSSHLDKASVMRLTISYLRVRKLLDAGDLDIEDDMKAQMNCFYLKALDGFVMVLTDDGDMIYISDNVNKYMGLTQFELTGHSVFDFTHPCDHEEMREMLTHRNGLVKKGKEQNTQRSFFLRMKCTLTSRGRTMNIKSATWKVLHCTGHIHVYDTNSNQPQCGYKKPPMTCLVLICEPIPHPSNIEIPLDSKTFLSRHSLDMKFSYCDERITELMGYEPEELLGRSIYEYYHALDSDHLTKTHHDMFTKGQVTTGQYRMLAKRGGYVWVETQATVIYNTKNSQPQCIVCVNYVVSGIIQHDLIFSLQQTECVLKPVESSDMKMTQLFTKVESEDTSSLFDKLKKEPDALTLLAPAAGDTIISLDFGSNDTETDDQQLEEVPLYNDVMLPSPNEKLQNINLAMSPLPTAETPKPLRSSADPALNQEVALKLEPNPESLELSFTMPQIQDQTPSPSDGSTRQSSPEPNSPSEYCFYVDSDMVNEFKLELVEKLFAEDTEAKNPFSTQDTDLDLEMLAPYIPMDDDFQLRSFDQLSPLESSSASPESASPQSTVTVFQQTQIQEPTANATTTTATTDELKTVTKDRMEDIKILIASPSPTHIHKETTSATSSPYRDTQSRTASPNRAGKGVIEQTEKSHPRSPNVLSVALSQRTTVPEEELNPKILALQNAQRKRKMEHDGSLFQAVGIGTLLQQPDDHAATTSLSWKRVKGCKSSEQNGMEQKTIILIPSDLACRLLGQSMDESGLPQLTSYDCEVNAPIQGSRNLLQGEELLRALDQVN
# Heat shock factor protein 1 (Homo sapiens), sequence (Q00613 whole entry, looked up, the tested form may be a part): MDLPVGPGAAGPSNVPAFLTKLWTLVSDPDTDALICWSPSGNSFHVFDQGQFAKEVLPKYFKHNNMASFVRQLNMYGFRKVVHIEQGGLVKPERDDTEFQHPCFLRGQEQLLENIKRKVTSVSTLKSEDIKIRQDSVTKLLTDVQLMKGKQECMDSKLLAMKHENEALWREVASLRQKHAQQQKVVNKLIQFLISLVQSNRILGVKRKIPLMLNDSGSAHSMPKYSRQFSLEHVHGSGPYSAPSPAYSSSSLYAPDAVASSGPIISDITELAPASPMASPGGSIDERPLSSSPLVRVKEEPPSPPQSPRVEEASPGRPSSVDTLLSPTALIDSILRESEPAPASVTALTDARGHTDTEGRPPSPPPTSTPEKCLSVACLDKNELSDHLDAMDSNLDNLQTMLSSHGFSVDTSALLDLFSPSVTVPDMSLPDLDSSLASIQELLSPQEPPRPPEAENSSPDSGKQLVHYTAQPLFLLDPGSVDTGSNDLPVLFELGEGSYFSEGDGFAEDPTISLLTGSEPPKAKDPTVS
smiles,measurement,setting,value
COCCCOCCCOC,outcome,[1],inactive
same,outcome,[2],inactive
same,outcome,[3],inactive
same,outcome,[4],inactive
same,outcome,[5],inactive
same,outcome,[6],inactive
same,outcome,[7],inactive
same,outcome,[8],inactive
same,outcome,[9],inactive
CCOC(=O)CC,outcome,[1],inactive
same,outcome,[2],inactive
same,outcome,[3],inactive
same,outcome,[4],inactive
same,outcome,[5],inactive
same,outcome,[6],inactive
same,outcome,[7],inactive
same,outcome,[8],inactive
same,outcome,[9],inactive
CCCOC(=O)CCCCC(=O)OCCC,outcome,[10],inactive
same,outcome,[2],inactive
same,outcome,[3],inactive
same,outcome,[4],inactive
same,outcome,[5],inactive
same,outcome,[6],inactive
same,outcome,[7],inactive
same,outcome,[8],inactive
COC(=O)c1ccc2cc(C(=O)OC)ccc2c1,outcome,[10],inactive
same,outcome,[2],inactive
same,outcome,[3],inactive
same,outcome,[4],inactive
same,outcome,[5],inactive
same,outcome,[6],inactive
same,outcome,[7],inactive
same,outcome,[8],inactive
O=C(/C=C/C=C/c1ccc2c(c1)OCO2)N1CCCCC1,AC50,[1],69.4 µM (active)
same,AC50,[2],89.5 µM (active)
same,outcome,[3],inactive
same,outcome,[6],inactive
same,AC50,[7],159 µM (active)
same,AC50,[8],96.1 µM (active)
same,outcome,[9],inactive
C(=CC=Nc1ccccc1)C=CNc1ccccc1,outcome,[1],inactive
same,outcome,[2],inactive
same,outcome,[3],inactive
same,outcome,[4],inactive
same,outcome,[5],inactive
same,outcome,[6],inactive
same,outcome,[7],inactive
same,outcome,[8],inactive
same,outcome,[9],inactive
CC1(C)O[C@@H]2C[C@H]3[C@@H]4C[C@H](F)C5=CC(=O)C=C[C@]5(C)[C@@]4(F)[C@@H](O)C[C@]3(C)[C@]2(C(=O)CO)O1,AC50,[10],0.563 µM (active)
same,outcome,[2],inactive
same,outcome,[3],inactive
same,outcome,[4],inactive
same,outcome,[5],inactive
same,outcome,[6],inactive
same,outcome,[7],inactive
same,outcome,[8],inactive
Nc1ccc(-c2ccc(F)cc2)cc1,outcome,[1],inactive
same,outcome,[3],inactive
same,outcome,[4],inactive
same,outcome,[5],inactive
same,outcome,[6],inactive
same,outcome,[7],inactive
same,outcome,[8],inactive
same,outcome,[9],inactive
CC/C=C\C/C=C\C/C=C\CCCCCCCC(=O)O,outcome,[1],inactive
same,outcome,[3],inactive
same,outcome,[4],inactive
same,outcome,[5],inactive
same,outcome,[6],inactive
same,AC50,[8],140 µM (active)
same,outcome,[9],inactive
c1cc(N(CC2CO2)CC2CO2)ccc1OCC1CO1 (stereo unspecified),outcome,[1],inactive
same,AC50,[2],74.4 µM (active)
same,outcome,[3],inactive
same,outcome,[4],inactive
same,AC50,[5],39.6 µM (active)
same,outcome,[6],inactive
same,AC50,[7],152 µM (active)
same,AC50,[8],31.7 µM (active)
same,outcome,[9],inactive
CC(=O)OCCC1CCCCC1,outcome,[10],inactive
same,outcome,[2],inactive
same,outcome,[3],inactive
same,outcome,[4],inactive
same,outcome,[5],inactive
same,outcome,[6],inactive
same,outcome,[7],inactive
same,outcome,[8],inactive
same,outcome,[9],inactive
CN(C)c1ccc(C(=N)c2ccc(N(C)C)cc2)cc1,outcome,[10],inactive
same,AC50,[2],23 µM (active)
same,outcome,[3],inactive
same,outcome,[4],inactive
same,AC50,[5],0.816 µM (active)
same,outcome,[6],inactive
same,AC50,[7],29.4 µM (active)
same,AC50,[9],7.5 µM (active)
O=c1c2ccccc2oc2ccccc12,outcome,[10],inactive
same,outcome,[2],inactive
same,outcome,[3],inactive
same,outcome,[4],inactive
same,outcome,[5],inactive
same,outcome,[6],inactive
same,outcome,[8],inactive
same,outcome,[9],inactive
CN(C)CCCN(C)C,outcome,[10],inactive
same,outcome,[2],inactive
same,outcome,[3],inactive
same,outcome,[4],inactive
same,outcome,[5],inactive
same,outcome,[6],inactive
same,outcome,[7],inactive
same,outcome,[9],inactive
CNC(=S)NN,outcome,[10],inactive
same,outcome,[2],inactive
same,outcome,[3],inactive
same,outcome,[4],inactive
same,outcome,[6],inactive
same,outcome,[7],inactive
same,outcome,[8],inactive
CCO[Si](C)(OCC)OCC,outcome,[10],inactive
same,outcome,[2],inactive
same,outcome,[3],inactive
same,outcome,[4],inactive
same,outcome,[5],inactive
same,outcome,[6],inactive
same,outcome,[8],inactive
same,outcome,[9],inactive
COc1ccc2nc(N)sc2c1,outcome,[10],inactive
same,outcome,[2],inactive
same,outcome,[3],inactive
same,outcome,[4],inactive
same,outcome,[5],inactive
same,outcome,[6],inactive
same,outcome,[8],inactive
same,outcome,[9],inactive
CCCCC/C=C\CCC=O,outcome,[10],inactive
same,outcome,[2],inactive
same,outcome,[3],inactive
same,outcome,[4],inactive
same,outcome,[6],inactive
same,outcome,[7],inactive
same,outcome,[8],inactive
same,outcome,[9],inactive
CC(CC=O)CCCC(C)(C)O (stereo unspecified),outcome,[10],inactive
same,outcome,[2],inactive
same,outcome,[3],inactive
same,outcome,[4],inactive
same,outcome,[5],inactive
same,outcome,[6],inactive
same,outcome,[8],inactive
O=C(c1ccccc1)C1CCC1,outcome,[10],inactive
same,outcome,[2],inactive
same,outcome,[3],inactive
same,outcome,[4],inactive
same,outcome,[5],inactive
same,outcome,[6],inactive
same,outcome,[7],inactive
same,outcome,[8],inactive
same,outcome,[9],inactive
S=C(NC1CCCCC1)NC1CCCCC1,outcome,[10],inactive
same,outcome,[2],inactive
same,outcome,[3],inactive
same,outcome,[4],inactive
same,outcome,[5],inactive
same,outcome,[6],inactive
same,outcome,[8],inactive
same,outcome,[9],inactive
CC(=O)OCC(=O)[C@@]12N=C(C)O[C@@H]1C[C@H]1[C@@H]3CCC4=CC(=O)C=C[C@]4(C)[C@H]3[C@@H](O)C[C@@]12C,AC50,[10],0.189 µM (active)
same,outcome,[2],inactive
same,outcome,[3],inactive
same,outcome,[4],inactive
same,outcome,[5],inactive
same,outcome,[6],inactive
same,outcome,[8],inactive
same,outcome,[9],inactive
CC1=NC(C)OC1C (stereo unspecified),outcome,[10],inactive
same,AC50,[2],100 µM (active)
same,outcome,[3],inactive
same,outcome,[4],inactive
same,outcome,[5],inactive
same,outcome,[6],inactive
same,outcome,[8],inactive
same,outcome,[9],inactive
CCCCCC/C=C/C=O,outcome,[10],inactive
same,outcome,[2],inactive
same,outcome,[3],inactive
same,outcome,[4],inactive
same,outcome,[5],inactive
same,outcome,[6],inactive
same,outcome,[8],inactive
same,outcome,[9],inactive
Nc1ncn([C@@H]2O[C@H](CO)[C@@H](O)[C@H]2O)c(=O)n1,outcome,[10],inactive
same,AC50,[2],10.8 µM (active)
same,outcome,[3],inactive
same,outcome,[4],inactive
same,outcome,[6],inactive
same,outcome,[7],inactive
same,outcome,[8],inactive
same,outcome,[9],inactive
CCOC(=O)Cc1cccc2ccccc12,outcome,[10],inactive
same,outcome,[2],inactive
same,outcome,[3],inactive
same,outcome,[4],inactive
same,outcome,[5],inactive
same,outcome,[6],inactive
same,outcome,[8],inactive
same,outcome,[9],inactive
NCCCN1CCN(CCCN)CC1,outcome,[10],inactive
same,outcome,[2],inactive
same,outcome,[3],inactive
same,outcome,[4],inactive
same,outcome,[5],inactive
same,outcome,[6],inactive
same,outcome,[7],inactive
same,outcome,[8],inactive
same,outcome,[9],inactive
Cc1cc(C)c(C(=O)O)c(C)c1,outcome,[10],inactive
same,outcome,[2],inactive
same,outcome,[3],inactive
same,outcome,[4],inactive
same,outcome,[5],inactive
same,outcome,[6],inactive
same,outcome,[7],inactive
same,outcome,[8],inactive
same,outcome,[9],inactive
CCCCCCOc1cc(C)c(O)c(C)c1C,outcome,[10],inactive
same,outcome,[2],inactive
same,outcome,[3],inactive
same,outcome,[4],inactive
same,outcome,[5],inactive
same,outcome,[6],inactive
same,outcome,[7],inactive
same,AC50,[9],11.1 µM (active)
